# Bioassay records deposited in PubChem by National Center for Advancing Translational Sciences (NCATS).
# The full list was thinned out, with hits kept by preference.
# Tb PYK inh: blocks Trypanosoma brucei pyruvate kinase; TbPYK enzyme, Kinase-Glo Plus ATP luminescence, 45 min; AID 624173; 410,000 tested, 0.12% active; Q57TT1; Potency, µM (series often up to 76.8 µM), for inactives: top-dose activity, negative = inhibition, most hits filed as inhibitors; also: potency is read from the fitted curve at half-maximal effect; % is scaled to controls: 0 for no effect and ±100 for the full control effect; nearly all actives have a fitted effect of over 50% in size
#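 Glycolytic pyruvate kinase of T. brucei was incubated with substrate, test compound and 130 uM ADP for 45 minutes at room temperature. Luminescent Kinase-Glo Plus signal was measured after 10 minutes.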
# LmPK inh: LmPK (Leishmania mexicana) enzyme inhibition; Q27686; purified LmPK, Kinase-Glo ATP luminescence, 1 h; Potency, µM (top dose mostly 57.5 µM), for the others: at the highest dose activity change, negative = inhibition, actives largely listed as inhibitors; 290,000 tested, 0.37% active; AID 1721; also: potency is read from the fitted curve at half-maximal effect; % is scaled to controls: 0 for no effect and ±100 for the full control effect
#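 ATP generated from ADP (0.1 mM) and PEP (0.5 mM) by 0.1 nM LmPK over 1 h at room temperature (pH 7.2 imidazole buffer) was detected by coupled luciferase luminescence. Values were normalized to uninhibited and no-enzyme wells.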
# Giardia FBPA inh: blocks Giardia fructose-bisphosphate aldolase activity | A8B2U2 | purified Giardia FBPA | Potency, µM (series often up to 59.6 µM), for the others: at the highest dose activity, negative = inhibition, most hits filed as inhibitors | 290,000 tested, 0.71% active | AID 2451; also: potency is read from the fitted curve at half-maximal effect; % is scaled to controls: 0 for no effect and ±100 for the full control effect; nearly all actives have a fitted effect of over 55% in size
# Target sequence (A8B2U2 whole entry, looked up): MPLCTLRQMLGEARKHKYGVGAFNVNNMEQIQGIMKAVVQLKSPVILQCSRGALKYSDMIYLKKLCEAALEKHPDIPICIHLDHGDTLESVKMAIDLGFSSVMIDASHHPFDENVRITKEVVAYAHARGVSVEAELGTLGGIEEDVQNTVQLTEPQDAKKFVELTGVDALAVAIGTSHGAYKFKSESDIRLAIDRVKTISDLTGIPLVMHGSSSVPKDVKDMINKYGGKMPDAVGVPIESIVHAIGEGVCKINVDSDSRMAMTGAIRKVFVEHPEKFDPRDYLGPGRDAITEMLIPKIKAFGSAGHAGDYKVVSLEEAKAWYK
#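 40 nM FBPA preincubated 10 min at RT with compound (up to 57.5 uM final), then substrate plus GAPDH/TPI/NAD/arsenate coupling and diaphorase/resazurin added. Fluorescence read after 20 min at RT, 525/598 nm.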
# Shiga inhibitor: blocks Shiga toxin action in Vero cells | Vero cells, Shiga toxin protein synthesis inhibition reporter | inhibition, % at 38.7 µM | 290,000 tested, 9.2% active; in the data active = inhibition mostly above about 28%, no sharp cut-off; inactive = mostly below about 43%; also: 0% is about no effect
# RE007 growth inh: less growth of the S. pombe RE007 Vpr strain | S. pombe RE007 Vpr strain, BacTiter-Glo ATP luminescence, 24 h | Potency, µM (highest dose often 92.2 µM), inactives show top-dose activity change, negative = less growth, hits mostly inhibitors | 360,000 tested, 0.21% active | AID 651644; active = well fitted falling curve with a large enough effect; also: potency is read from the fitted curve at half-maximal effect; % is scaled to controls: 0 for no effect and ±100 for the full control effect; nearly all actives have a fitted effect of over 50% in size
#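 Fission yeast RE007 carrying one integrated HIV-1 vpr copy, seeded at OD 0.01 in PMG+AL medium with 23 nL pinned compound. Grown 24 h at 30 degrees; viability read by BacTiter-Glo luminescence after 5 min.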
# Cycloheximide cs: counter-screen for Shiga toxin inhibitors: cycloheximide protein synthesis inhibition. cell reporter, cycloheximide protein synthesis inhibition counterscreen. max response, %. 300,000 tested, 12% active; in the data active = max response mostly above about 13%, no sharp cut-off; inactive = mostly below about 14%; also: read at 38.3 µM for the half of the compounds with a filed dose; 0% is about no effect
# An asterisk follows results filed as active; . = no result given; + = active, no number; [ ] = remark or other dose. Unless noted, calls follow the shape of the dose curve; as a rule, active = well fitted curve in the direction sought with a large enough effect; inconclusive = small, poorly fitted or top-dose-only effect, or another doubt; inactive = no such curve, though single readings can be large; an effect the other way counts as inactive or inconclusive.
SMILES,Tb PYK inh,LmPK inh,Giardia FBPA inh,Shiga inhibitor,RE007 growth inh,Cycloheximide cs
CCOC(=O)c1ccc(N2C(=O)c3[nH]nc(-c4ccc(C)cc4)c3C2c2ccc(O)c(OCC)c2)cc1 (stereo unspecified),2%,.,.,.,.,.
CC(C)c1ccc(NC(=O)c2csnn2)cc1,-2%,-15%,-9%,42*,11%,30*
CCN(C(=O)COC(=O)c1cccnc1SC)c1c(N)n(Cc2ccccc2)c(=O)[nH]c1=O,-2%,.,.,.,-12%,.
O=C(Nc1ccccc1)c1ccc(-c2ccc(F)cc2)s1,2%,-4%,1%,88*,1%,36*
O=C(CSc1cnc2ccccc2n1)c1ccc(F)cc1,-7%,-19%,-4%,65*,6%,60*
CCOC(=O)C(N)CSC1CC(=O)N(c2ccc(C(=O)OC)cc2)C1=O (stereo unspecified),-8%,0%,4%,-10,-2%,1
COc1cccc(CNC(=O)Cc2ccc(NC(=O)C3=C(C)OCCS3)cc2)c1,2%,-16%,.,41*,1%,29*
CCOC(=O)C1CCN(C(=O)c2ccccc2)c2scc(-c3ccccc3)c2C1=O (stereo unspecified),2%,.,.,.,-1%,.
C/C(N[C@@H]1CSCC1O)=C1/C(=O)CC2[C@@H]1C2(C)C (stereo partly specified),.,.,-10%,.,.,.
O=S1(=O)C=C(Oc2ccc3ccccc3c2)c2ccccc21,0%,6%,-12%,63,-16%,7
COC(=O)N/N=C/c1cc(C)n(-c2ccccc2)c1C,1%,-5%,-6%,+,8%,24*
CCCCCc1cc(=O)oc2c(C(CCN(CC)CC)c3ccc(N(C)C)cc3)c(OC)cc(OC)c12 (stereo unspecified),-5%,5%,-30%,-1,0%,-7
COc1ccccc1-n1c(C)cc(/C=C2/C(=N)N3C(=NC2=O)SN=C3S(C)(=O)=O)c1C,-9%,-3%[11.5 µM],24%,116*,2%,24*
O=C(COC(=O)c1c2c(nc3ccccc13)CCN(Cc1ccccc1)C2)Nc1c(F)cccc1F,-6%,3%,6%,17,4%,0
COc1cccc(C(=O)N2CCCC(c3nc(-c4cccs4)no3)C2)c1 (stereo unspecified),-8%,-1%,5%,36,-1%,20
CCc1nnc2c(Nc3ccc(N(CC)CC)cc3C)nc3ccccc3n12,8%[15.4 µM],.,.,.,.,.
CCCNC(=O)c1cccc(C(F)(F)F)c1,1%,-2%,1%,-21,6%,-7
O=C1c2cccnc2C(=O)N1c1ccccc1-c1ccccc1,-5%,3%,-3%,5,21%,-3
COc1cccc(N2CCN(C(=O)c3ccc4c(Cl)c5c(nc4c3)CCCC5)CC2)c1,-8%,.,.,.,.,.
Cc1nc(SCc2ccccc2C)n[nH]1,-3%,-4%,-9%,+,-14%,19*
C#C[C@]1(OC(=O)CCCCCC)CC[C@H]2C3CCC4=CC(=O)CC[C@@H]4[C@H]3CC[C@@]21C (stereo partly specified),1%,.,.,.,.,.
O=C(COc1ccccc1Cl)Nc1cc(-c2ccccc2F)nn1-c1ccccc1,-10%,.,.,.,.,.
COc1ccc(C(=O)NCc2ccc3c(c2)CCN3C(=O)c2ccncc2)cc1,-2%,.,.,.,.,.
Cc1nc2nc(-c3ccccc3)cn2nc1C,-23%,13µM*,1%,85*,-9%,28*
CN(C)CCN(C)Cc1ccccc1Sc1cccc2ccccc12,4%,1%,-14%,-26,15%,-10
CCOC(=O)c1ccc(NC(=O)CSc2ncc(S(=O)(=O)c3ccc(C)c(Cl)c3)c(=O)[nH]2)cc1,2%,.,.,.,.,.
N=C(N)SCc1nc2ccccc2c(=O)n1-c1ccccc1Cl,-2%,-2%,-9%,81*,6%,50*
CCOc1ccc(C(=O)NCC2CCCO2)cc1 (stereo unspecified),0%,-1%,-10%,117*,3%,38*
C/C(CC(=O)Nc1cc(C)cc(C)c1)=N\NC(=O)c1ccccn1,0%,-3%,0%,43*,-7%,37*
